Assay results taken from PubChem BioAssay (NCATS).
Records with an inconclusive call do not appear. Active and inactive are the calls of the source. The call rests on the fitted dose curve; in most records, active means well fitted inhibition curve with a large enough effect; inconclusive means small, poorly fitted or top-dose-only effect; inactive means flat fitted curve, though single readings scatter.

Legend:
Assay in all cases: qHTS profiling for inhibitors of Plasmodium falciparum proliferation (AID 504749); further: nearly all actives have a fitted effect of over 60% in size
Conditions in all cases: P. falciparum in erythrocytes, SYBR Green DNA, 72 h; series mostly up to 28.7 µM
CP256 = system: CP256
Procedure, shortened: (§1)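 SYBR Green fluorescence (ex 485 nm, em 535 nm) reports parasite DNA after 72 h compound exposure of infected red cells at 0.3% parasitemia, 2.5% hematocrit; signal normalized to 0.29 uM artemisinin and vehicle wells.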

CP260 = system: CP260
Procedure, shortened: as §1

CP262 = system: CP262
Procedure, shortened: as §1

CP265 = system: CP265
Procedure, shortened: as §1

CP266 = system: CP266
Procedure, shortened: as §1

CP268 = system: CP268
Procedure, shortened: as §1

CP269 = system: CP269
Procedure, shortened: as §1

CP286 = system: CP286
Procedure, shortened: as §1

CP291 = system: CP291
Procedure, shortened: as §1

CP297 = system: CP297
Procedure, shortened: as §1

CP305 = system: CP305
Procedure, shortened: as §1

CP315 = system: CP315
Procedure, shortened: as §1

CP325 = system: CP325
Procedure, shortened: as §1

CP329 = system: CP329
Procedure, shortened: as §1

DFO2036 = system: DFO2036
Procedure, shortened: as §1

DIV14 = system: DIV14
Procedure, shortened: as §1

DIV17 = system: DIV17
Procedure, shortened: as §1

DIV30 = system: DIV30
Procedure, shortened: as §1

FAB9 = system: FAB9
Procedure, shortened: as §1

GB4 = system: GB4
Procedure, shortened: as §1

HB3 = system: HB3
Procedure, shortened: as §1

ICS = system: ICS
Procedure, shortened: as §1

JCK = system: JCK
Procedure, shortened: as §1

N140 = system: N140
Procedure, shortened: as §1

P93_24 = system: P93_24
Procedure, shortened: as §1

P94_40 = system: P94_40
Procedure, shortened: as §1

PAD = system: PAD
Procedure, shortened: as §1

PC15 = system: PC15
Procedure, shortened: as §1

PC26 = system: PC26
Procedure, shortened: as §1

PC49 = system: PC49
Procedure, shortened: as §1

SC27B = system: SC27B
Procedure, shortened: as §1

TAB109 = system: TAB109
Procedure, shortened: as §1

TAB165 = system: TAB165
Procedure, shortened: as §1

W2 = system: W2
Procedure, shortened: as §1

Measured: Potency

C[N+]1(C)C2CC[C@H]1CC(OC(=O)[C@@H](CO)c1ccccc1)C2 (some centres undefined)
inactive: CP256 | CP260 | CP262 | CP265 | CP266 | CP268 | CP269 | CP286 | CP291 | CP297 | CP305 | CP315 | CP325 | CP329 | DFO2036 | DIV14 | DIV17 | DIV30 | FAB9 | GB4 | HB3 | ICS | JCK | N140 | P93_24 | P94_40 | PAD | PC15 | PC26 | PC49 | SC27B | TAB109 | TAB165 | W2
